Reference: the supplement of paper PMC11417369
In all, about 25,000 sequences were measured (“ln(normalized median fluorescence intensity)”: median about 9.7, highest 2% from about 11 on). This is one part of a sample in which the highest values are shown more often than they occur.

These sequences were tested on PfAP2-HC AP2 domain (GST-tagged) (assay: gcPBM binding intensity (ln(normalized median fluorescence intensity)); higher = stronger DNA binding).
Procedure, shortened: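 An Agilent 4 × 180k array of primer-extended double-stranded 36-bp intergenic genomic probes, with negative controls, was incubated for 1 h with GST-tagged P. falciparum DNA-binding domains expressed in E. coli. Alexa488 anti-GST antibody detected bound protein, scanned at 488 nm. Binding intensity is the highest Masliner-normalised natural-log median intensity across replicate spots of either probe orientation.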

Row | Sequence | gcPBM binding intensity (ln)
1 | AATATAAACACAAACACACACATATATATATATATA [CACACA_site4307] | 10.1
2 | CAGGCACTAATAAACACACACATATAAATATAAATA [CACACA_site6320] | 10.1
3 | TATACCTATAGACACACACACATAAATAGATATATA [CACACA_site6748] | 11.1
4 | GCGAAATATTATTATAGTATACAAATACTTCTATGA [CACACA_negctrl_site197] | 9.51
5 | TATGGTATATACAACACACACACATATGTATATATA [CACACA_site927] | 10.9
6 | ATATATAACGGGCACACACACATTTACGTATGAATA [CACACA_site1833] | 11.1
7 | ATATAGTATAATAAAAGTACATTTTGATTTTTTCTC [XGTACX_site1797] | 9.61
8 | ATAAATATTGGGTGCACACACATAATATATATATAT [CACACA_site2272] | 10.2
9 | AATATTTATAAATTTACACACACACCCGTGAACATA [CACACA_site1910] | 10.2
10 | CACCCACTAATAAACACACACATATATATATATATA [CACACA_site389] | 10.4
11 | AGATATAAGAAAAGCACACACACACTAGAAAAAAAA [CACACA_site5559] | 11
12 | ACCGTGGGAGGACACACACACACACCCACATATATA [CACACA_site4339] | 10.8
13 | AAATACTTATTCGTGGTGCAACAATTTTAAAAATTA | 9.49
14 | TGAATATTTACTTTAGCACACAATTTGTATTTGATT [CACACA_site960] | 9.86
15 | AGCACGCACAGACACACACACATATTTATATTTATA [CACACA_site6291] | 10.3
16 | ACCGTGGGAAGACACACACACACACCCACATATATA [CACACA_site333] | 11
17 | ATTTGGCATAGACACACACACACACGCACGCACATA [CACACA_site6424] | 11.1

Row | Sequence | gcPBM binding intensity (ln)
18 | ATTATAACCATATACACACCCATATAAATAAATATA [CACACA_site6926] | 10.5
19 | AAAAAAAATACATACACACACACACCCACATATATA [CACACA_site3561] | 10.6
20 | TACATAAATTAAAACACACACACACCCAAAAAAAAA [CACACA_site2261] | 10.5
21 | TTTTTTATTATTATGTGTACGAATATGTGCATATAA [XGTACX_site1364] | 9.65
22 | AAAAATAAAGGATATACACACTAATTATATATATAT [CACACA_site5550] | 9.91
23 | TATTTATAGATATATACACACATATTTATATTTATA [CACACA_site6441] | 9.78
24 | GGAAGGATATAACATACACACACACCCATATATATA [CACACA_site9376] | 10.3
25 | TACATATATAAAAAAACACACACATATATATATATA [CACACA_site8315] | 9.93
26 | TAATTTTTTTTTTTTTTTTTTGTACTTCATTTTTAT [CACACA_negctrl_site1395] | 9.58
27 | CTATTTCATGGACACACACACACAAACAAACATATA [CACACA_site4696] | 11.1
28 | TTAACAAAGAAACACACACACACACCCAAAAAAAAA [CACACA_site516] | 10.6
29 | AAAAGGAAAAATATCACACATATATATATATATATA [CACACA_site5586] | 9.69
30 | TAAACACCCATATAAACACACATACATACATACATA [CACACA_site5383] | 10.4
31 | CATATAATATTTGAAACTATATATAAATATAAGGTA [TGCATGCA_negctrl_site19] | 9.52
32 | CATAAAATATAAAACACACACACATATATTTATATA [CACACA_site6247] | 10.5
33 | TAAGAAATAAATAGTACACACATAGACACAGACACA [CACACA_site4934] | 10.6
34 | AAATAAATAATATGTAAACACACAAAAAATAAAAAT [CACACA_site8307] | 10.3
